The values that follow come from publication PMC5700166.

Common to all, as to assay: protein-binding microarray (PBM); PBM: ~300 nM protein, 6 mM HEPES pH 7.8, 80 mM KCl, 0.5 mM EDTA, 0.5 mM EGTA, 6% glycerol, 35 ng/ul poly-dIdC, 1% milk, 1 h, room temperature; Ap Aiptasia and Nv Nematostella (sea anemones) / Co Capsaspora / Aq Amphimedon (sponge) / Dm Drosophila / Hu human; RHD is the Rel homology domain; high values mean tight binding
Common to all, as to conditions: dsDNA, one strand shown

Assay [1] addresses T1, GST-Ap-NF-kB RHD (Exaiptasia pallida (Aiptasia), UniProt A0A913YAJ5 2-422).
T1 sequence: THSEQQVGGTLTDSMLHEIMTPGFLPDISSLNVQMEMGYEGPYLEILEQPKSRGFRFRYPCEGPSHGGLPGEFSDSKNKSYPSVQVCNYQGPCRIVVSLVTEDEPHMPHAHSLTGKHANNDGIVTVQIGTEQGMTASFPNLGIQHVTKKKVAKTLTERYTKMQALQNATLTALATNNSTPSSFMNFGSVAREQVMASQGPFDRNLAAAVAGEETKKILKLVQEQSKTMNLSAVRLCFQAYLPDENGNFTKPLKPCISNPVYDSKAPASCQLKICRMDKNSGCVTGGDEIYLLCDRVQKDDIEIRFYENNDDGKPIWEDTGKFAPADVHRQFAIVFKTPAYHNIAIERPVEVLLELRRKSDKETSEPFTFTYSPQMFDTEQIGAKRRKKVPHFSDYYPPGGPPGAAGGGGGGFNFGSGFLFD

In assay [2] the target is T2, GST-Nv-NF-kB (Cys allele) (Nematostella vectensis, UniProt E5G601 2-411).
T2 sequence: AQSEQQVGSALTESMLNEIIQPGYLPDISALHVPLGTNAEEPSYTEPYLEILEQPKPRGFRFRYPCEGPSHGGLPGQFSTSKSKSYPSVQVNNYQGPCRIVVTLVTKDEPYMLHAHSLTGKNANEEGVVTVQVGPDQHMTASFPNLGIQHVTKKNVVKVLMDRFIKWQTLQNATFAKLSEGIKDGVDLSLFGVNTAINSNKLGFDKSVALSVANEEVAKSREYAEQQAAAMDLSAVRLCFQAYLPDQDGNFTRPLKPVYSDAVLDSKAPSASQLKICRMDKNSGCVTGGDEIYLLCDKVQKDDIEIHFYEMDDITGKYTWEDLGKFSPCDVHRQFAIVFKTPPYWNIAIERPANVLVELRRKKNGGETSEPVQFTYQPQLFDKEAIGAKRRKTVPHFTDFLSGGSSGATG

For assay [3], the target named is T3, GST-Co-NF-kB (Capsaspora owczarzaki, UniProt F1ARL5 200-546).
T3 sequence: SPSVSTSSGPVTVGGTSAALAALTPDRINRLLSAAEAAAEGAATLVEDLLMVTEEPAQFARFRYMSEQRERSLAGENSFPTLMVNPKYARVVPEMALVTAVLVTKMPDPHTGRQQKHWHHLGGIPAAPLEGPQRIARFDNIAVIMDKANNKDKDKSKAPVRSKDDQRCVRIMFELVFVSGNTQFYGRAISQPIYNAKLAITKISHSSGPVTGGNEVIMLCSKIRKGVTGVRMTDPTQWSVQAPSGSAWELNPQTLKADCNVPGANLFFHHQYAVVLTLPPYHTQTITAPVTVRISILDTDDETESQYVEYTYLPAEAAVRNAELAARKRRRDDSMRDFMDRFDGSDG

For assay [4], the target named is T4, GST-Dm-Relish (Drosophila melanogaster, UniProt Q94527 99-473).
T4 sequence: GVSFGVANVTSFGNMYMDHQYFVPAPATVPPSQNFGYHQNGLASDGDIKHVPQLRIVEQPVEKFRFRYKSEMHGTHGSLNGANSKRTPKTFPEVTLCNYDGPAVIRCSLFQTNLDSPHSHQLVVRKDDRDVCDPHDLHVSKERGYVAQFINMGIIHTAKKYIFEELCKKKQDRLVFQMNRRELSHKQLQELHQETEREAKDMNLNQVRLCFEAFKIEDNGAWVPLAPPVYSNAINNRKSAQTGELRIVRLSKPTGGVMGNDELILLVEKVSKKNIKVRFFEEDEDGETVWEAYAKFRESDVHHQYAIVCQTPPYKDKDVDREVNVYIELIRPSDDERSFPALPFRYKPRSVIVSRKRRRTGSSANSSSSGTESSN

The target of assay [5] is T5, GST-Aq-NF-kB (Amphimedon queenslandica, UniProt A9Y5G7 2-389).
T5 sequence: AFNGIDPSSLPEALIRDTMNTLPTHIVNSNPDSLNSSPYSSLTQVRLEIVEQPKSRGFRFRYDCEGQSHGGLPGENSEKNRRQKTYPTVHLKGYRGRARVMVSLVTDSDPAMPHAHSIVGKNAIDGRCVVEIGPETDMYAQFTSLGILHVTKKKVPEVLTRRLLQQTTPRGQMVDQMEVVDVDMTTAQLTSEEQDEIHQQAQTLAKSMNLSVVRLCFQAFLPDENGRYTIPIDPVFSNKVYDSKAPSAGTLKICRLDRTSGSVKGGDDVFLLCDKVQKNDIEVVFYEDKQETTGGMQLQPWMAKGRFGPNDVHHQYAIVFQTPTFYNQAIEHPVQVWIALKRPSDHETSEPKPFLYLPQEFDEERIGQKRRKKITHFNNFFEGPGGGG

With “CCGATTAACATCACGGGAATTTCTGATGTTAATCGGGTCTTGATTCGCTTGACGCTGCTG”, the binding signal was 5.46 z-score in assay [1]; 7.5 z-score in assay [2]; 5.53 z-score in assay [3]; 5.6 z-score in assay [4]; 6.28 z-score in assay [5].

Consider “CCGATTAACATCAGGGGTTTCACTGATGTTAATCGGGTCTTGATTCGCTTGACGCTGCTG”, for which the binding signal in assay [1] was 3.56 z-score; in assay [2], 3.24 z-score; in assay [3], 2.93 z-score; in assay [4], 7.34 z-score; in assay [5], 4.84 z-score.

In the case of “CCGATTAACATCAGGTTTTCCCATGATGTTAATCGGGTCTTGATTCGCTTGACGCTGCTG”, the binding signal in assay [1] is 3.58 z-score; in assay [2], 3.91 z-score; in assay [3], 4.33 z-score; in assay [4] it was 5.47 z-score; in assay [5], 4.82 z-score.

Consider “CCGATTAACATCAAAACAGTCCCTGATGTTAATCGGGTCTTGATTCGCTTGACGCTGCTG”, for which the binding signal was 4.53 z-score in assay [1]; 5.79 z-score in assay [2]; 1.26 z-score in assay [3]; 3.28 z-score in assay [4]; 6.16 z-score in assay [5].

On to “CCGATTAACATCAGGGGAATGACTGATGTTAATCGGGTCTTGATTCGCTTGACGCTGCTG”, for which the binding signal in assay [1] came out at 5.81 z-score; in assay [2], 6.43 z-score; in assay [3], 3.9 z-score; in assay [4], 5.22 z-score; in assay [5], 5.09 z-score.

Turning to “CCGATTAACATCACGGAAACCCCTGATGTTAATCGGGTCTTGATTCGCTTGACGCTGCTG”, the binding signal in assay [1] came to 5.32 z-score; in assay [2], 4.37 z-score; in assay [3], 2.13 z-score; in assay [4], 7.12 z-score; in assay [5], 5.38 z-score.

In the case of “CCGATTAACATCAGGATTGCCCCTGATGTTAATCGGGTCTTGATTCGCTTGACGCTGCTG”, the binding signal in assay [1] is 2.91 z-score; in assay [2], 4.26 z-score; in assay [3] it was 1.5 z-score; in assay [4], 2.51 z-score; in assay [5], 5.63 z-score.

For “CCGATTAACATCAGGGGTTACACTGATGTTAATCGGGTCTTGATTCGCTTGACGCTGCTG”, the binding signal in assay [1] amounted to 2.67 z-score; in assay [2], 1.04 z-score; in assay [3] it was 2.66 z-score; in assay [4] it was 2 z-score; in assay [5], 2.36 z-score.

As to “CCGATTAACATCAGGGATATTTATGATGTTAATCGGGTCTTGATTCGCTTGACGCTGCTG”, the binding signal was 2.06 z-score in assay [1]; 2.7 z-score in assay [2]; 1.68 z-score in assay [3]; 2.57 z-score in assay [4]; 3.73 z-score in assay [5].

Consider “CCGATTAACATCAGGGAGCTCCCTGATGTTAATCGGGTCTTGATTCGCTTGACGCTGCTG”, for which the binding signal in assay [1] amounted to 4.49 z-score; in assay [2], 3.24 z-score; in assay [3], 1.46 z-score; in assay [4], 3.76 z-score; in assay [5] it was 6.36 z-score.

In the case of “CCGATTAACATCAAATTTCCCGCTGATGTTAATCGGGTCTTGATTCGCTTGACGCTGCTG”, the binding signal was 3.85 z-score in assay [1]; 5.17 z-score in assay [2]; 4.99 z-score in assay [3]; 2.88 z-score in assay [4]; 5.22 z-score in assay [5].

Take “CCGATTAACATCACCCGATTCCCTGATGTTAATCGGGTCTTGATTCGCTTGACGCTGCTG”: the binding signal in assay [1] worked out at 2.55 z-score; in assay [2] it was 2.62 z-score; in assay [3], 2.5 z-score; in assay [4], 1.62 z-score; in assay [5] it was 2.54 z-score.

As to “CCGATTAACATCAATCCCCCCCGTGATGTTAATCGGGTCTTGATTCGCTTGACGCTGCTG”, the binding signal turned out to be 6.49 z-score in assay [1]; 4.68 z-score in assay [2]; 7.66 z-score in assay [3]; 6.77 z-score in assay [4]; 5.33 z-score in assay [5].

In the case of “CCGATTAACATCACTGGGATTTCTGATGTTAATCGGGTCTTGATTCGCTTGACGCTGCTG”, the binding signal in assay [1] is 2.53 z-score; in assay [2], 1.96 z-score; in assay [3] it was 1.15 z-score; in assay [4], 5.55 z-score; in assay [5], 2.37 z-score.
